# This is a sample that favours compounds with a hit; in the whole collection about 2.9% have one here.
# Pol kappa inh = inhibitors of human DNA polymerase kappa; Q9UBT6; purified Pol kappa, fluorescent DNA synthesis assay, 10 min; Potency, µM (doses to about 107 µM), for the others: at the top dose activity, negative = inhibition, usual class: inhibitors; hit rate 0.53% among 400,000; also: potency is read from the fitted curve at half-maximal effect; % is scaled to controls: 0 for no effect and ±100 for the full control effect
#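 First, compounds were pin-transferred onto 10 nM Pol kappa. After 15 min at room temperature, substrate was added to 50 nM final. Fluorescence was then measured kinetically at 0 and 10 min.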
# PI5P4Ka inh = blocks human PI5P4K alpha kinase activity | AID 652105 | max response, % | hit rate 1.2% among 330,000 | PI5P4Kalpha enzyme, ADP-Glo luminescence, 60 min; active compounds read low; active = max response of -50% or lower; inconclusive = between -30% and -50%; inactive = -30% or higher; also: value at the top dose of about 77 µM; % is scaled to controls: 0 for no effect and ±100 for the full control effect
#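 Luminescence from ADP-Glo served as readout of PI5P4Kalpha activity in a qHTS format. Reaction: enzyme, substrate, compound, ATP at 5 microM final, 60 min at RT.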
# POLB inh = DNA polymerase beta (human) inhibition; hit rate 1.3% among 340,000; AID 485314; P06746; Pol beta primer extension/strand displacement, fluorescence kinetic; Potency, µM (series often up to 114 µM), for the others: at the top dose activity change, negative = inhibition, actives largely listed as inhibitors; also: potency is read from the fitted curve at half-maximal effect; % is scaled to controls: 0 for no effect and ±100 for the full control effect
#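 Values derive from four-parameter Hill fits of normalized kinetic data: reads at 0 and 10 min following addition of 50 nM substrate to 10 nM Pol beta preincubated 15 min with compound.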
# Pol iota inh = blocks human DNA polymerase iota activity; hit rate 1% among 390,000; Pol iota fluorescent replication assay, 10 min; Q9UNA4; Potency, µM (doses to about 115 µM), without a hit: at the top dose activity, negative = inhibition, actives largely listed as inhibitors; also: potency is read from the fitted curve at half-maximal effect
#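 Fluorescent replication assay read twice, at 0 min and 10 min after adding 50 nM (final) substrate. Enzyme (10 nM) and compounds were first incubated 15 min at room temperature; enzyme-free buffer wells were negative controls.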
# Pol eta inh = blocks human DNA polymerase eta activity. recombinant Pol eta, fluorescent DNA replication assay. Potency, µM (series often up to 114 µM), without a hit: at the top dose activity change, negative = inhibition, usual class: inhibitors. Q9Y253. hit rate 1.2% among 390,000; also: potency is read from the fitted curve at half-maximal effect; % is scaled to controls: 0 for no effect and ±100 for the full control effect
# Target sequence (Q9Y253 whole entry, looked up): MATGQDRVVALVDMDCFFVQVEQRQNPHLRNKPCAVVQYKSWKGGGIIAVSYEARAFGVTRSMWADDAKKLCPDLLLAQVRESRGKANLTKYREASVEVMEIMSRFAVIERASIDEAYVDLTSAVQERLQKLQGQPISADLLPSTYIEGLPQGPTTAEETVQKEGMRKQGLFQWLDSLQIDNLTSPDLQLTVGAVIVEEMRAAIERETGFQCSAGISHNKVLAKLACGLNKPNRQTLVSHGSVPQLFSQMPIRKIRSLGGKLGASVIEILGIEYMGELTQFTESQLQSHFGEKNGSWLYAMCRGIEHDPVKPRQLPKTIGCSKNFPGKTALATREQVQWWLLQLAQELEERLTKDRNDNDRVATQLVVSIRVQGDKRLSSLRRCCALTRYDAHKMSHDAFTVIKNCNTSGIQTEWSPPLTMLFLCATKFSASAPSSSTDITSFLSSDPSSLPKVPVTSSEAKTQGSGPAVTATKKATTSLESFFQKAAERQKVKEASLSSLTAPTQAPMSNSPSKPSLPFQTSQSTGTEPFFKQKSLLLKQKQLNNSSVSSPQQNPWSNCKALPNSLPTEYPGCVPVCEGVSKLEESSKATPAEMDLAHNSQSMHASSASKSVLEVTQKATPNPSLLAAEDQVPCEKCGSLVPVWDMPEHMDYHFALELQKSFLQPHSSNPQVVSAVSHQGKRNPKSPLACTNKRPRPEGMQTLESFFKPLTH
#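 Fluorescent replication assay: 50 nM final substrate added after a 15 min room-temperature compound preincubation with 10 nM enzyme. Signal taken at 0 min and again at 10 min.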
# 12-LOX inh = ALOX12 (human) lipoxygenase inhibition; hit rate 1.1% among 580,000; Potency, µM (titrated, usually from 108 µM), for the others: at the top dose activity change, negative = inhibition, most hits filed as inhibitors; purified 12hLO, xylenol orange hydroperoxide absorbance; also: potency is read from the fitted curve at half-maximal effect; % is scaled to controls: 0 for no effect and ±100 for the full control effect
#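 Purified human 12hLO at 150 nM in 25 mM Hepes, 0.01% Triton X-100, pH 7.0, preincubated 15 min at room temperature with compound. Reaction started with 40 uM arachidonic acid, 30 min at room temperature. Hydroperoxide measured by Fe-xylenol orange, 573/405 nm absorbance ratio.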
# * marks the source's active call; other numbers are inactive results; ? = inconclusive; · = no result given; [ ] = another dose, or the depositor's remark. Unless noted, calls follow the shape of the dose curve; as a rule, active = well fitted inhibition curve with a large enough effect; inconclusive = small, poorly fitted or top-dose-only effect, or another doubt; inactive = no such curve, though single readings can be large or run the other way.
SMILES,Pol kappa inh,PI5P4Ka inh,POLB inh,Pol iota inh,Pol eta inh,12-LOX inh
CC(C)Cc1oc(C(=O)O)cc1CN1CCOCC1,-3%,-4,89µM*,20%,-2%,-15%
O=C(N/N=C/c1ccco1)c1cccc(N2CCCC2=O)c1,-7%,2,?,?,?,-13%
CCN(CC)CCCN1C=C2C(=O)C(C)(OC(=O)CCC(=O)OC)C(=O)C(Br)=C2C=C1c1ccc(OC)cc1 (centres undefined),?,-30,·,?,40µM*,?
O=C(O)c1ccccc1Nc1ccc([N+](=O)[O-])cc1C(=O)O,-16%,?,-5%,20%,-7%,0%
COc1cccc(/C=C2/C(=O)NN(c3ccc(C)c(C)c3)C2=O)c1,-1%,2,?,?,-12%,28µM*
Oc1ccc2ccccc2c1CNc1ccc(Br)cc1,-10%,-18,-1%,?,-13%,3.5µM*
Cc1ccc(NCCCNc2ncccc2C#N)nc1,·,·,·,·,·,-27%
N#Cc1c(NC(=O)CSc2ncnc3ccccc23)sc2c1CCCCC2,·,·,·,·,·,-18%
COc1ccc2[nH]c3nc(SCc4nnc(-c5ccccc5)o4)nnc3c2c1,-12%,·,22µM*,8%,-32%,-6%
COc1ccccc1C(O)c1nc(C(=O)Nc2ccc(F)cc2)cs1 (centres undefined),·,·,·,·,·,9%
CC(=O)Nc1ccc(NC(=O)CSc2ncnc3nc[nH]c23)cc1,·,·,·,·,·,2%
N#CC(C#N)=Cc1ccc(-c2ccc(S(=O)(=O)N=C(N)N)cc2)o1,-19%,?,7%,?,20µM*,25µM*
C=CC[N+](C)(C)CC(=O)c1ccccc1,·,·,·,·,·,-10%
CC(=O)Nc1ccc(S(=O)(=O)N/N=C/c2ccc(C)o2)cc1,-14%,-23,?,25µM*,?,-17%
NC(=S)NN=C1c2ccccc2-c2ccccc21,-4%,-6,2%,-28%,-7%,35µM*
CC(=O)c1cccc(C#Cc2ccccc2)c1,·,·,·,·,·,-62%
Cc1ccccc1CC(=O)N1CCC2(CC1)NC(=O)N(c1ccccc1)N2,·,·,·,·,·,1.3µM*
C#CCOCCOCCOCCNc1nc(N2CCN(C(=O)Cn3cc(CCCN=C(N)N)nn3)CC2)nc(N2CCN(C(=O)[C@H](CCCCN)n3cc(CC(C)O)nn3)CC2)n1 (some centres undefined),-15%,2,·,15%,-14%,?
O=C1COc2ccc(OCc3ccccc3)nc2CN1Cc1ccc(F)cc1,·,·,·,·,·,-10%[176 µM]
N#CCCSc1sc(=S)sc1SCc1cc(C(F)(F)F)cc(C(F)(F)F)c1,·,·,·,·,·,-56%
FC(F)(F)c1nc2ccccc2n1Cc1nnc(-c2ccccc2Cl)o1,·,·,·,·,·,2%
CC(C)CCCC(=O)O,·,·,·,·,·,-4%[176 µM]
O=C(N/N=C/c1ccc(F)cc1)c1ccc(Br)cc1,-8%,·,32µM*,-11%,-16%,-16%
O=c1cc(O)c2sc3nc(C(F)(F)F)c4c(c3c2[nH]1)CCCCC4,0%,-24,11%,41%,1%,-6%
COc1ccc(OC)c(NC(=O)c2cc(=O)c3cc(C)ccc3o2)c1,·,·,·,·,·,13%
SMILES,Pol kappa inh,PI5P4Ka inh,POLB inh,Pol iota inh,Pol eta inh,12-LOX inh
CSc1ccccc1NC(=O)c1ccccc1,-4%,1,-1%,14%,-22%,-8%
CNC(=O)[C@@H](C1CCCCC1)N1CCC[C@H]1C(=O)N1CCN(C)CC1,·,·,·,·,·,0%[176 µM]
CCN1CCN(C(CC(C)C)c2nnnn2CS(=O)(=O)c2ccc(C)cc2)CC1 (centres undefined),-10%,17,3%,60%,-4%,7.1µM*
O=C(CSc1nnnn1-c1ccccc1)Nc1ncc(Cc2ccccc2Cl)s1,-7%,-1,18%,61%,-20%,-4%
COc1ccc(C2CCCN2CC(=O)N(CCC#N)c2ccccc2)cc1 (centres undefined),·,·,·,·,·,23%
O=C(Oc1c(Br)cc(Br)c2cccnc12)N1CCCCC1,-19%,0,7%,1%,-12%,-22%
CC(=O)c1ccc(NC(=O)c2ccc3nc(-c4ccco4)c(-c4ccco4)nc3c2)cc1,7.9µM*,-110*,2.8µM*,3.2µM*,2.8µM*,·
CCn1c(COc2ccc(Cl)cc2C)n[nH]c1=S,·,·,·,·,·,14µM*
OCCNC(=S)Nc1ccc2nsnc2c1,-6%,6,1%,20µM*,-17%,?
O=C(/C=C/c1ccccc1Cl)NC1CCS(=O)(=O)C1 (centres undefined),-3%,-69*,-2%,-11%,-16%,2%
COc1ccccc1NC(=O)Nc1nc2cc(C)c(C)cc2s1,·,·,·,·,·,10%
COc1cc(-c2noc(-c3ccc(N4CCCCC4)c([N+](=O)[O-])c3)n2)cc(OC)c1OC,-31%,·,45µM*,-28%,-20%,0%
COc1ccc(C2NC(=S)NC3=C2CCc2cc(OC)ccc23)cc1 (centres undefined),-6%,·,3%,-19%[58.9 µM],-13%,28µM*
CC1(C)CC(CCN2CCCCC2)(c2cccc(C(F)(F)F)c2)CCO1 (centres undefined),·,·,·,·,·,1.8µM*
Nc1cc(Oc2ccc(Cl)cc2Cl)nc(N)n1,-13%,6,-18%,-6%,-6%,?
O=C(NC[C@@H]1CCCO1)c1cccc2c1C(=O)c1ccc(Cl)cc1S2(=O)=O,-10%,-2,·,12%,?,3%
O=C1c2ccccc2S(=O)(=O)c2cc(-c3nn[nH]n3)ccc21,·,-73*,·,·,-20%,-12%
Cc1cc2c(c(=O)n1-c1ccccc1)C1O[C@](c3ccsc3)(Cc3cc(C#N)ccc31)O2,·,·,8.9µM*,·,·,·
O=C(CCc1nc2ccccc2c(=O)[nH]1)OCC(=O)N1CCc2ccccc21,-6%,2,21%,129%,-21%,1%
CC(Nc1ccc([N+](=O)[O-])cn1)c1ccc(Cl)cc1Cl (centres undefined),·,·,·,·,·,56µM*
CCONC(=O)C(C)Sc1cc(Cl)ccc1Cl (centres undefined),·,·,·,·,·,-38%
CC(C)(C)c1noc(CCC(=O)Nc2ccccn2)n1,·,·,·,·,·,-6%
O=C(c1cc(-c2ccc(F)cc2)nc2ccccc12)N1CCCC1c1nc(C2CCOCC2)no1 (centres undefined),·,·,·,·,·,15%
CC(CCc1ccco1)NC(=O)CCc1nnc2ccc(NCc3ccccc3Cl)nn12 (centres undefined),-1%,-1,-26%,-15%,4%,13%
CC(C)=CCc1c(O)cc2oc3c(CC=C(C)C)c(O)c(O)c(CC=C(C)C)c3c(=O)c2c1O,79µM*,?,45µM*,?,40µM*,?
